Results taken from PubChem BioAssay.

Tests used:
[1] = tested on: Botulinum neurotoxin type F light chain protease (Clostridium botulinum); assay: Botulinum neurotoxin type F light chain protease inhibition, multiplex microsphere flow cytometry, validation set (AID 588459); details: multiplex microsphere protease substrate cleavage assay, at 10 µM, active compounds read high
[2] = target: Botulinum neurotoxin type A (Clostridium botulinum) (UniProt P0DPI0); assay: BoNT/A light chain protease inhibitors, biochemical, multiplex microsphere flow cytometry, validation set (AID 588460); details: at 10 µM, active compounds read high
[3] = target: Lethal factor (Bacillus anthracis) (UniProt P15917); assay: Lethal factor protease inhibitors, Bacillus anthracis, multiplex microsphere cleavage assay, validation set (AID 588461); details: flow cytometry, at 10 µM, active compounds read high

Measured: inhibition

O=C(/C=C/c1ccc2c(c1)OCO2)NCc1ccc(F)cc1
inactive: [1] -14.5% | [2] -2.4% | [3] -3.4%

COc1cc(C)nc(-n2nc(C)cc2OC)n1
inactive: [1] 0.2% | [2] -1.5% | [3] -4.9%

COc1ccc(S(=O)(=O)NC(Cc2cnc[nH]2)C(=O)O)cc1 (stereo not drawn)
inactive: [1] 2.4% | [2] -0.6% | [3] -0.5%

COc1ccc2oc(=O)c(-c3nc(C)cs3)cc2c1
inactive: [1] 2.9% | [2] 1.9% | [3] -0.1%

Cc1cc(C)nc(NS(=O)(=O)c2ccc(N)cc2)n1
inactive: [1] 1.3% | [2] 2.1% | [3] 3.4%

CC(C)OC(=O)C1C2C=CC3(CN(CC4CCCO4)C(=O)C13)O2 (stereo not drawn)
inactive: [1] 0.2% | [2] 0.8% | [3] -2.9%

CC(C)CCC1(CCNC(C)c2cccs2)CCOC(C)(C)C1 (stereo not drawn)
inactive: [1] -3.5% | [2] -0.9% | [3] -5.3%

O=C(/C=C/c1ccco1)N1CCN(c2ccccc2)CC1
inactive: [1] -0.6% | [2] -1.8% | [3] -0.6%

O=C1CC(c2ccc(F)cc2)Cc2nc(NCC3CCCO3)ncc21 (stereo not drawn)
inactive: [1] -1% | [2] 0.1% | [3] -6.1%

NS(=O)(=O)c1cc2c(cc1Cl)NCNS2(=O)=O
inactive: [1] -3.8% | [2] -2.4% | [3] -4.7%

CCOC(=O)C1=C(C)NC(C)=C(C(=O)OC)C1c1cccc([N+](=O)[O-])c1 (stereo not drawn)
inactive: [1] -1.6% | [2] 0.4% | [3] -10%

Cn1c2ccccc2c2cc(/C=C(\NC(=O)c3ccccc3)C(=O)O)ccc21
inactive: [1] -0.2% | [2] 0.3% | [3] 4.6%

C[C@@H]1CCC[C@H](C)N1NC(=O)c1ccc(Cl)c(S(N)(=O)=O)c1
inactive: [1] 1.2% | [2] -1.2% | [3] -0.8%

Fc1ccc(NC(=S)Nc2ccccc2Cl)cc1
inactive: [1] 1.8% | [2] -0.7% | [3] -3.5%

O=C(COc1ccc2ccc(=O)oc2c1)c1ccccc1
inactive: [1] -5.2% | [2] -1.1% | [3] 1%

CNCCCC1c2ccccc2C=Cc2ccccc21
inactive: [1] -5.9% | [2] -1.6% | [3] -1%

Clc1ccc(Cn2c(CN3CCCC3)nc3ccccc32)cc1
inactive: [1] -2.6% | [2] -1% | [3] -0.3%

CN(C)CCC=C1c2ccccc2CCc2ccccc21
inactive: [1] 1.3% | [2] 0.2% | [3] 0.7%

O=C(O)C1CCN(C(=O)COc2ccc3c4c(c(=O)oc3c2)CCC4)CC1
inactive: [1] 3% | [2] -1.1% | [3] 2.5%

Cc1cccc(Oc2coc3cc(OC(=O)c4cncc(Br)c4)ccc3c2=O)c1
inactive: [1] 2.1% | [2] 0.8% | [3] 2%

O=C(O)c1ccccc1C(=O)OCCCCOC(=O)c1ccccc1C(=O)O
inactive: [1] 5.9% | [2] -0.6% | [3] 3.5%

NC(=O)c1c(-c2ccccc2)oc2ccc(O)cc12
inactive: [1] -1.9% | [2] -0.3% | [3] -5.1%

CC1(C)[C@@H](O)CC[C@]2(C)[C@H]3C(=O)C=C4[C@@H]5C[C@@](C)(C(=O)O)CC[C@]5(C)CC[C@@]4(C)[C@]3(C)CC[C@@H]12
inactive: [1] 4.4% | [2] -1.5% | [3] -0.5%

Cc1ccc(Cl)c(OCCCN(C)Cc2ccccc2)c1
inactive: [1] 2.8% | [2] 0.1% | [3] -7.8%

O=c1[nH]cnc2[nH]ncc12
inactive: [1] 4.1% | [2] 0.8% | [3] -1.1%

CC1(C)CC(CC(=O)O)(c2ccc(Cl)cc2)CCO1 (stereo not drawn)
inactive: [1] 2.5% | [2] -1.9% | [3] -4.6%

Nc1ccc2cn[nH]c2c1
inactive: [1] -8.4% | [2] -2.9% | [3] -16.3%

COC(=O)c1ccc(C(=O)OC)c(NC(=O)C(C)C)c1
inactive: [1] -0.3% | [2] -1.3% | [3] -1.4%

N/C(=N\OC(=O)CCCOc1ccc(Cl)cc1Cl)c1ccncc1
inactive: [1] 3.7% | [2] 0.1% | [3] 1%

COc1ccc(C(=O)O)cc1F
inactive: [1] -1.9% | [2] -0.6% | [3] -1.1%

CCOC(=O)C(=O)N1CCN(c2ccccc2OC)CC1
inactive: [1] 1.5% | [2] -1.1% | [3] -4.9%

COc1cc(C(=O)OCCn2c(=O)c3c(ncn3CCN(C)C)n(C)c2=O)cc(OC)c1OC
inactive: [1] 5.1% | [2] 2.5% | [3] -3.1%

CC(=O)CCCCn1c(=O)c2c(ncn2C)n(C)c1=O
inactive: [1] -1.6% | [2] 0.1% | [3] -6.2%

CCCCCCCC(=O)OCC(O)CO (stereo not drawn)
inactive: [1] -6.1% | [2] -0.1% | [3] -2%

CC(C)(CO)CNC(=O)CC1C(=O)NCCN1CC(c1ccccc1)c1ccccc1 (stereo not drawn)
inactive: [1] 0.8% | [2] -0.4% | [3] 0.3%

OC[C@H]1O[C@@H](n2cnc3c(Nc4ccccc4)ncnc32)[C@H](O)[C@@H]1O
inactive: [1] 1.4% | [2] -0.2% | [3] -2.1%

CCC(C(=O)OCCN(CC)CC)c1ccccc1 (stereo not drawn)
inactive: [1] 2.4% | [2] 0.3% | [3] 3.3%

COc1ccc2c(c1)c(=O)oc1cc3occ(C(C)(C)C)c3cc12
inactive: [1] 1.2% | [2] 1.4% | [3] 6.9%

OC(CCN1CCCCC1)(c1ccccc1)c1ccccc1
inactive: [1] 0.9% | [2] 0.5% | [3] -0.2%

O=C(NCC1CCCCN1)c1cc(OCC(F)(F)F)ccc1OCC(F)(F)F (stereo not drawn)
inactive: [1] -0.8% | [2] -0.3% | [3] -2%

CN(C)c1ccc(Nc2c3c4c(cccc4n(C)c2=O)C(=O)c2ccccc2-3)cc1
inactive: [1] -13.5% | [2] -3.2% | [3] -18.1%

CC(OC(=O)c1cc(=O)[nH]c2ccccc12)C(=O)c1ccccc1 (stereo not drawn)
inactive: [1] 2.3% | [2] -2.4% | [3] -6.9%

Cn1nnnc1SCC1=C(C(=O)O)N2C(=O)[C@@H](NC(=O)[C@H](O)c3ccccc3)[C@H]2SC1
inactive: [1] 1% | [2] 0.9% | [3] 1.9%

COc1ccc(C(=O)NCc2cccnc2)cc1
inactive: [1] -1.8% | [2] 0% | [3] -4.9%

Cc1occc(=O)c1O
inactive: [1] 2.1% | [2] 0.8% | [3] -1.7%

COc1ccccc1C(=O)N=C1NC(=O)CC2C(=O)NCCN12 (stereo not drawn)
inactive: [1] -2.8% | [2] -1.5% | [3] -5.2%

O=C(O)COc1ccc2occ(C(=O)c3ccccc3)c2c1
inactive: [1] -1.3% | [2] 0.2% | [3] 4.6%

CC(C)CC(=O)N(Cc1ccc(F)cc1)C1CCS(=O)(=O)C1 (stereo not drawn)
inactive: [1] 8.9% | [2] 3.7% | [3] -4%

Cc1ccccc1C(=O)Nc1ccccc1C(=O)NCC(C)C
inactive: [1] -5.7% | [2] -0.4% | [3] 1.2%

CC(NC(=O)c1ccc(OC2CCN(Cc3ccccn3)CC2)cc1)c1ccccc1 (stereo not drawn)
inactive: [1] 2.8% | [2] 0.5% | [3] 3.4%

O=C(O)c1cc(-c2ccc3c(c2)OCO3)nc2ccc(Br)cc12
inactive: [1] -1% | [2] 3% | [3] -2.6%

COC(=O)c1ccc(=O)n(Cc2ccco2)c1
inactive: [1] 3.3% | [2] -0.2% | [3] 3.8%

Cn1c(=O)c2nc3ccccc3nc2n(C)c1=O
inactive: [1] -0.9% | [2] 0.5% | [3] -5.4%

CCOc1ccc2nc(NC(=O)NC3CCCCC3)sc2c1
inactive: [1] 0% | [2] -1.5% | [3] -3.9%

Nc1nc(Cl)nc2c1ncn2[C@H]1C[C@H](O)[C@@H](CO)O1
inactive: [1] -8.7% | [2] -2.6% | [3] -19.4%

C=CCn1c(SCC(=O)NC2CCCCC2)nc2ccccc2c1=O
inactive: [1] -0.1% | [2] -1.1% | [3] -3.5%
